Results: PubChem BioAssay (EPA / NIEHS)
Records with an inconclusive call do not appear. Calls of active or inactive are those of the source. The calls were made as follows: active = hit-call score of the fitted dose curve at least 0.9, where 1 is the maximum; inconclusive = response in the unintended direction; inactive = score below 0.9.

Assay: CLD_ACTIN_24hr: CellzDirect (CLD) Gene Expression Assay for Baseline Control (Actin) at 24 hours (AID 2283670)
Experimental: CLD_24hr is a cell-based, multiplexed-readout assay that uses hepatocyte, a human liver primary cell, with measurements taken at 24 hours after chemical dosing in a 96-well plate.CLD_ACTIN_24hr is one of 16 assay component(s) measured or calculated from the CLD_24hr assay. It is designed to make measurements of mRNA induction, a form of inducible reporter, as detected with chemiluminescence signals by Quantitative Nuclease Protection Assay (qNPA) technology.Data from the assay component CLD_ACTIN_24hr was analyzed at the endpoint, CLD_ACTIN_24hr, in the positive analysis fitting direction relative to DMSO as the negative control and baseline of activity. Using a type of inducible reporter, gain-of-signal activity can be used to understand changes in the reporter gene as they relate to the gene ACTA1. Furthermore, this assay endpoint can be referred to as a secondary readout, because this assay has produced multiple assay endpoints where this one serves a background control function. To generalize the intended target to other relatable targets, this assay endpoint is annotated to the background measurement intended target family, where subfamily is baseline control.
Human hepatocyte cultures were treated daily for two consecutive days with fresh dosing solutions containing appropriate concentrations of the 320 ToxCast chemicals (chemical identities were blinded to CellzDirect and other ToxCast collaborators), vehicle control (0.2% DMSO), and positive control inducers as summarized in Table 1. Due to the large number of treatment groups and chemicals examined, the ToxCast chemicals were divided into two groups (spanning two independent cultures of hepatocytes from separate donor preparations (Hu778: ToxCast plates 1 and 2; Hu776: ToxCast plates 3 and 4). Each preparation of human hepatocyte cultures was treated with respective vehicle control, medium only control, set of six positive controls/reference chemicals for the five hepatic receptor pathways, and a subset of eight of the ToxCast chemicals (indoxacarb, pyrithiobac-sodium, norflurazon, cyhalofop-butyl, methomyl, thiram, acetochlor, and propiconazole). These replicate data, coupled with internal replicates designed within the blinded ToxCast chemical library, provided additional data to evaluate interindividual differences between hepatocyte preparations and their potential impact on chemical profiles.Cell morphology and integrity were evaluated using phase-contrast microscopy as an indicator of hepatocyte cell health (Tyson & Green, 1987). Cultures for each treatment group (i.e., media, vehicle [0.2% DMSO], positive control inducers [multiple concentrations], and the ToxCast chemicals [multiple concentrations]) were observed and cell morphology was assessed relative to vehicle control cultures at each harvest time point (0, 6, 24, or 48 h). […] Images were evaluated at the conclusion of the study to assess changes in cell integrity and account for the effects of chemical exposure on uncharacteristic changes in concentration-dependent gene expression profiles. The results from these determinations of apparent cytotoxicity were annotated (yes/no) alongside the corresponding qNPA data for reference.At the conclusion of each treatment period, hepatocyte cultures (96-well) were washed with 1 volume of HBSS, lysed by addition of 25 ul ArrayPlate lysis buffer (HTG, Tucson, AZ), and 70 ul/well of Denaturation Oil, denatured by incubation at 95C for 10 min, and frozen at approximately -70C until analysis by nuclease protection assay (qNPA) (Roberts et al., 2007). For qNPA analysis, cell lysates were thawed at 50C for approximately 30 min, qNPA probes were added, and samples were incubated at 95C for 10 min to begin the detection process by denaturing the target RNA, dissociating the duplexes and secondary structure hybridization. At the conclusion of the hybridization period, S1 nuclease reagent was added to each sample to digest all nonprotected nucleotides at 50C for 60-90 min. […]

| SMILES | outcome |
| --- | --- |
| Cc1c(F)c(F)c(COC(=O)C2C(/C=C(\Cl)C(F)(F)F)C2(C)C)c(F)c1F (stereo unspecified) | inactive |
| CC(Oc1ccc(Cl)cc1Cl)C(=O)O (stereo unspecified) | inactive |
| COC(=O)c1ccccc1C(=O)OC | inactive |
| CCCC1COC(Cn2cncn2)(c2ccc(Cl)cc2Cl)O1 (stereo unspecified) | inactive |
| CCCCOC(=O)c1ccccc1C(=O)OCCCC | inactive |
| N#Cc1nn(-c2c(Cl)cc(C(F)(F)F)cc2Cl)c(N)c1S(=O)C(F)(F)F (stereo unspecified) | inactive |
| COc1nc(C)nc(NC(=O)NS(=O)(=O)c2ccccc2Cl)n1 | inactive |
| N#Cc1cc(Br)c(O)c(Br)c1 | inactive |
| CCCCNC(=O)n1c(NC(=O)OC)nc2ccccc21 | inactive |
| C=CC1(C)OC(=O)N(c2cc(Cl)cc(Cl)c2)C1=O (stereo unspecified) | inactive |
| Cc1ccc(-c2c(Cl)nc(C#N)n2S(=O)(=O)N(C)C)cc1 | inactive |
| CC(C)C1(C)N=C(c2nc3ccccc3cc2C(=O)O)NC1=O (stereo unspecified) | inactive |
| COC(=O)N(OC)c1ccccc1COc1ccn(-c2ccc(Cl)cc2)n1 | inactive |
| COC(=O)C=C(C)OP(=O)(OC)OC | inactive |
| CCNc1nc(Cl)nc(NC(C)C)n1 | inactive |
| CC(C)(C)c1ccc(CSc2cnn(C(C)(C)C)c(=O)c2Cl)cc1 | inactive |

| SMILES | outcome |
| --- | --- |
| CNC(=O)ON=CC(C)(C)SC | inactive |
| COC(=O)C(C)Oc1ccc(Oc2ccc(Cl)cc2Cl)cc1 (stereo unspecified) | inactive |
| C=CCC1=C(C)C(OC(=O)C2C(C=C(C)C)C2(C)C)CC1=O (stereo unspecified) | inactive |
| CN(C)C(=S)SSC(=S)N(C)C | inactive |
| OC(c1ccc(Cl)cc1)(c1cncnc1)c1ccccc1Cl (stereo unspecified) | inactive |
| CCCCC(CC)COC(=O)c1ccccc1C(=O)OCC(CC)CCCC (stereo unspecified) | inactive |
| N#CC(CCc1ccc(Cl)cc1)(Cn1cncn1)c1ccccc1 (stereo unspecified) | inactive |
| COc1nc(NC(C)C)nc(NC(C)C)n1 | inactive |
| CCNc1nc(Cl)nc(NCC)n1 | inactive |
| Oc1ccccc1-c1ccccc1 | inactive |
| CCCCNC(=O)OCC#CI | inactive |
| CCc1nn(C)c(C(=O)NCc2ccc(C(C)(C)C)cc2)c1Cl | inactive |
| CNC(=S)S | inactive |
| COc1cnc(OC)n2nc(NS(=O)(=O)c3c(OCC(F)F)cccc3C(F)(F)F)nc12 | inactive |
| CS/C(C)=N/OC(=O)N(C)SN(C)C(=O)O/N=C(\C)SC | inactive |
